What was measured:
Experiment in all cases: DAPPL (digital affinity profiling via proximity ligation, sequencing); 10 mM Tris-HCl pH 7.5, 50 mM NaCl, 1 mM DTT, 4% glycerol, room temperature, 30 min; GST-TFs on glutathione beads, 16-mer random dsDNA library, 0.1% formaldehyde crosslink after washing; high values mean tight binding
Details in all cases: protein: recombinant; tags: N-terminal GST; dsDNA, one strand shown
ERF = target: T1, ERF (Homo sapiens, UniProt P50548 1-548)
T1 sequence: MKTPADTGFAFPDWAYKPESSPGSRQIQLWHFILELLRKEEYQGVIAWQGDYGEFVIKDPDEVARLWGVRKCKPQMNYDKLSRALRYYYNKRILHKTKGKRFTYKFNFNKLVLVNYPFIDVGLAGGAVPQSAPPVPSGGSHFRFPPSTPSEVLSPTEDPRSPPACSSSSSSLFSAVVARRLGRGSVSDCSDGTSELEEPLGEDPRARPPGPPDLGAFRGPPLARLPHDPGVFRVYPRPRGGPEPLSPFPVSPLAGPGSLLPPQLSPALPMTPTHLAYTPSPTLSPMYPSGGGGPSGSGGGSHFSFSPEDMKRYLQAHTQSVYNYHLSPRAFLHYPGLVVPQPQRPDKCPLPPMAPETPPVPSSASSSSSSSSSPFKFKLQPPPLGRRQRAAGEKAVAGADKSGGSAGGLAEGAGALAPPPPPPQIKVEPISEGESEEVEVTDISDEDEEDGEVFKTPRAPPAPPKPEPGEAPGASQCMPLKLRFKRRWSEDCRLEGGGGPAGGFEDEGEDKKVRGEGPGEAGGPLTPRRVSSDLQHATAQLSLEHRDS
In short: (§1)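 Human transcription factors carrying a GST fusion were produced in yeast, bound to glutathione beads, tagged with DNA barcodes and pooled together with a tag-only sample. Each pool was held with 200 nmole of a random double-stranded 16-mer DNA library in Tris/NaCl/DTT/glycerol buffer for 30 min at room temperature, then washed, crosslinked in 0.1% formaldehyde, proximity-ligated with BsaI/T4 ligase (1 h, 37 °C), PCR-amplified and sequenced on an Illumina NextSeq500. Binding signal is the read frequency of each hexamer for a given factor divided by its frequency in the tag-only sample.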

ETV3L = target: T2, ETV3L (Homo sapiens, UniProt Q6ZN32 1-361)
T2 sequence: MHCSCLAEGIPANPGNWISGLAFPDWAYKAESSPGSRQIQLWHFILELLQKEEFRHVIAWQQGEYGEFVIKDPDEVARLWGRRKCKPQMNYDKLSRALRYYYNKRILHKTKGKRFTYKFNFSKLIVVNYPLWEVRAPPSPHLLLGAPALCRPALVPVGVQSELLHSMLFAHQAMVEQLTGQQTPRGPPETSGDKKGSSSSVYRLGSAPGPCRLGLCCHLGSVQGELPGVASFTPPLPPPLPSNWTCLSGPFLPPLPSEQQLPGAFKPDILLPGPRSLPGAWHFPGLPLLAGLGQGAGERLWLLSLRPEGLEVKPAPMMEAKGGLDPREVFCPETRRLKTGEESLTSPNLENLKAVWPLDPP
In short: as §1

ETS2 = target: T3, ETS2 (Homo sapiens, UniProt P15036 1-469)
T3 sequence: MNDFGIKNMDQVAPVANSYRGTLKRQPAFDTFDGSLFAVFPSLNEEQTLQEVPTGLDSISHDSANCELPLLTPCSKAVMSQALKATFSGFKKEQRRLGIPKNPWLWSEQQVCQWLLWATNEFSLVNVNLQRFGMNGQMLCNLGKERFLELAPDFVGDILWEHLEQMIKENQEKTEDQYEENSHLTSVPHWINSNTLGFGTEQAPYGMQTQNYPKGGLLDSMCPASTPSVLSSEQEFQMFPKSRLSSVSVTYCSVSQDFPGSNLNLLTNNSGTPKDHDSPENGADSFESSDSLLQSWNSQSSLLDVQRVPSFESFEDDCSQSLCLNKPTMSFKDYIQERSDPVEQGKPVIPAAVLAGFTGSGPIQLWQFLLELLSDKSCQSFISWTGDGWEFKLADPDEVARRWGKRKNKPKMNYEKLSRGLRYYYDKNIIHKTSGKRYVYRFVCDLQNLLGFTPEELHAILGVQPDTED
In short: as §1

SPDEF = target: T4, SPDEF (Homo sapiens, UniProt O95238 1-335)
T4 sequence: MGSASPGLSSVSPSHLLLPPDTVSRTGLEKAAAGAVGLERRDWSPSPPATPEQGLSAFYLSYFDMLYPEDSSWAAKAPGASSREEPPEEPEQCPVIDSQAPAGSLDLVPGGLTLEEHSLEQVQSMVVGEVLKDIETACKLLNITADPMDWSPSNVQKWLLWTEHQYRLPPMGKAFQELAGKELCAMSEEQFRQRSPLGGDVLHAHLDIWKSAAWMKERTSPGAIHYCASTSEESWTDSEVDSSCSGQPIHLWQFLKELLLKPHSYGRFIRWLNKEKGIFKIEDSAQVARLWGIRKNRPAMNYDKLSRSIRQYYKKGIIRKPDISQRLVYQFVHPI
In short: as §1

ETV7 = target: T5, ETV7 (Homo sapiens, UniProt Q9Y603 1-341)
T5 sequence: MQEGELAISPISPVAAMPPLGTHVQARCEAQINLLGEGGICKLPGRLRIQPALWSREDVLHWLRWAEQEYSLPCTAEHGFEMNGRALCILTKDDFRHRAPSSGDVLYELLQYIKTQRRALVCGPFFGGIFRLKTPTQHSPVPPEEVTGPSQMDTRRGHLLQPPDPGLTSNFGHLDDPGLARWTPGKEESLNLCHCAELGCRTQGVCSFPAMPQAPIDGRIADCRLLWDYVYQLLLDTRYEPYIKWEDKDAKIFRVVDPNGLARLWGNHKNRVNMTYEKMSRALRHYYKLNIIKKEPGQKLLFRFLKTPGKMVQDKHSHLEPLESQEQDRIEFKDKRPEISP
In short: as §1

ELF5 = target: T6, ELF5 (Homo sapiens, UniProt Q9UKW6-2 1-255)
T6 sequence: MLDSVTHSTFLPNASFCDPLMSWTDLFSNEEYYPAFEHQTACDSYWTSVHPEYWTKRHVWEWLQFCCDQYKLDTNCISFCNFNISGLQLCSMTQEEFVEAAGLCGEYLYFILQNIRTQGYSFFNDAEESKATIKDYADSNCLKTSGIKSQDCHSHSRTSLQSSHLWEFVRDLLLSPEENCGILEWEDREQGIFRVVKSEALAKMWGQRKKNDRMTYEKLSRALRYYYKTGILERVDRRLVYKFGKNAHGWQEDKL
In short: as §1

ETV3 = target: T7, ETV3 (Homo sapiens, UniProt P41162-2 1-143)
T7 sequence: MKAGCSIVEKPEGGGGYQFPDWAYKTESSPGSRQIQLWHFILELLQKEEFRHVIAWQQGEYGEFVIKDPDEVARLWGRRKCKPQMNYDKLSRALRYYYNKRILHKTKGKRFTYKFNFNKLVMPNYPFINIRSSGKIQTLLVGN
In short: as §1

ETV6 = ETV6 (Homo sapiens, UniProt P41212 1-452)
Chain of ETV6 (P41212 whole entry): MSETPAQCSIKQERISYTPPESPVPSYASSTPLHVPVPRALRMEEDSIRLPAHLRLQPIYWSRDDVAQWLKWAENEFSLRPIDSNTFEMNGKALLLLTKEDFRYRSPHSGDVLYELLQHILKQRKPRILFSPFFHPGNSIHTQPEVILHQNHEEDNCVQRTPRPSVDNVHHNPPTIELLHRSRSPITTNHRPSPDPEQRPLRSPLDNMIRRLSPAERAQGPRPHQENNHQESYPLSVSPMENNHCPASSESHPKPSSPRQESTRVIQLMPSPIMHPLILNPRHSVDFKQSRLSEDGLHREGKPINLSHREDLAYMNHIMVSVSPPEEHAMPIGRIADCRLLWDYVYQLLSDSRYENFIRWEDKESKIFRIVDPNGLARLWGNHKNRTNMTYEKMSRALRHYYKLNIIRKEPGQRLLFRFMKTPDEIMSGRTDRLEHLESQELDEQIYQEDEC
In short: as §1

ATCCGA
binding signal (ERF): 1.22 fold enrichment (6-mer frequency, TF over GST control)
binding signal (ETV3L): 1.24 fold enrichment (6-mer frequency, TF over GST control)
binding signal (ETS2): 1.08 fold enrichment (6-mer frequency, TF over GST control)
binding signal (SPDEF): 1.26 fold enrichment (6-mer frequency, TF over GST control)
binding signal (ETV7): 1.15 fold enrichment (6-mer frequency, TF over GST control)
binding signal (ELF5): 1.25 fold enrichment (6-mer frequency, TF over GST control)
binding signal (ETV3): 1.11 fold enrichment (6-mer frequency, TF over GST control)
binding signal (ETV6): 1.24 fold enrichment (6-mer frequency, TF over GST control)

TACATT
binding signal (ERF): 1.34 fold enrichment (6-mer frequency, TF over GST control)
binding signal (ETV3L): 1.18 fold enrichment (6-mer frequency, TF over GST control)
binding signal (ETS2): 1.19 fold enrichment (6-mer frequency, TF over GST control)
binding signal (SPDEF): 1.18 fold enrichment (6-mer frequency, TF over GST control)
binding signal (ETV7): 1.25 fold enrichment (6-mer frequency, TF over GST control)
binding signal (ELF5): 1.22 fold enrichment (6-mer frequency, TF over GST control)
binding signal (ETV3): 1.2 fold enrichment (6-mer frequency, TF over GST control)
binding signal (ETV6): 1.29 fold enrichment (6-mer frequency, TF over GST control)

GGGCTA
binding signal (ERF): 1.02 fold enrichment (6-mer frequency, TF over GST control)
binding signal (ETV3L): 1.18 fold enrichment (6-mer frequency, TF over GST control)
binding signal (ETS2): 1.2 fold enrichment (6-mer frequency, TF over GST control)
binding signal (SPDEF): 1.09 fold enrichment (6-mer frequency, TF over GST control)
binding signal (ETV7): 1.06 fold enrichment (6-mer frequency, TF over GST control)
binding signal (ELF5): 1.09 fold enrichment (6-mer frequency, TF over GST control)
binding signal (ETV3): 1.12 fold enrichment (6-mer frequency, TF over GST control)
binding signal (ETV6): 1.13 fold enrichment (6-mer frequency, TF over GST control)

AAGTGG
binding signal (ERF): 1.24 fold enrichment (6-mer frequency, TF over GST control)
binding signal (ETV3L): 1.17 fold enrichment (6-mer frequency, TF over GST control)
binding signal (ETS2): 1.19 fold enrichment (6-mer frequency, TF over GST control)
binding signal (SPDEF): 1.06 fold enrichment (6-mer frequency, TF over GST control)
binding signal (ETV7): 1.31 fold enrichment (6-mer frequency, TF over GST control)
binding signal (ELF5): 1.24 fold enrichment (6-mer frequency, TF over GST control)
binding signal (ETV3): 1.23 fold enrichment (6-mer frequency, TF over GST control)
binding signal (ETV6): 1.3 fold enrichment (6-mer frequency, TF over GST control)

CGATAC
binding signal (ERF): 1.2 fold enrichment (6-mer frequency, TF over GST control)
binding signal (ETV3L): 1.18 fold enrichment (6-mer frequency, TF over GST control)
binding signal (ETS2): 1.19 fold enrichment (6-mer frequency, TF over GST control)
binding signal (SPDEF): 1.29 fold enrichment (6-mer frequency, TF over GST control)
binding signal (ETV7): 1.02 fold enrichment (6-mer frequency, TF over GST control)
binding signal (ELF5): 1.1 fold enrichment (6-mer frequency, TF over GST control)
binding signal (ETV3): 1.15 fold enrichment (6-mer frequency, TF over GST control)
binding signal (ETV6): 1.09 fold enrichment (6-mer frequency, TF over GST control)

CGATCC
binding signal (ERF): 1.33 fold enrichment (6-mer frequency, TF over GST control)
binding signal (ETV3L): 1.18 fold enrichment (6-mer frequency, TF over GST control)
binding signal (ETS2): 1.2 fold enrichment (6-mer frequency, TF over GST control)
binding signal (SPDEF): 1.4 fold enrichment (6-mer frequency, TF over GST control)
binding signal (ETV7): 1.1 fold enrichment (6-mer frequency, TF over GST control)
binding signal (ELF5): 1.2 fold enrichment (6-mer frequency, TF over GST control)
binding signal (ETV3): 1.24 fold enrichment (6-mer frequency, TF over GST control)
binding signal (ETV6): 1.23 fold enrichment (6-mer frequency, TF over GST control)

CTATCC
binding signal (ERF): 1.38 fold enrichment (6-mer frequency, TF over GST control)
binding signal (ETV3L): 1.4 fold enrichment (6-mer frequency, TF over GST control)
binding signal (ETS2): 1.35 fold enrichment (6-mer frequency, TF over GST control)
binding signal (SPDEF): 1.63 fold enrichment (6-mer frequency, TF over GST control)
binding signal (ETV7): 1.46 fold enrichment (6-mer frequency, TF over GST control)
binding signal (ELF5): 1.45 fold enrichment (6-mer frequency, TF over GST control)
binding signal (ETV3): 1.27 fold enrichment (6-mer frequency, TF over GST control)
binding signal (ETV6): 1.32 fold enrichment (6-mer frequency, TF over GST control)

CCGACG
binding signal (ERF): 1.32 fold enrichment (6-mer frequency, TF over GST control)
binding signal (ETV3L): 1.23 fold enrichment (6-mer frequency, TF over GST control)
binding signal (ETS2): 1.33 fold enrichment (6-mer frequency, TF over GST control)
binding signal (SPDEF): 1.19 fold enrichment (6-mer frequency, TF over GST control)
binding signal (ETV7): 1.34 fold enrichment (6-mer frequency, TF over GST control)
binding signal (ELF5): 1.28 fold enrichment (6-mer frequency, TF over GST control)
binding signal (ETV3): 1.16 fold enrichment (6-mer frequency, TF over GST control)
binding signal (ETV6): 1.31 fold enrichment (6-mer frequency, TF over GST control)

Reference: article PMC7862700, “An all-to-all approach to the identification of sequence-specific readers for epigenetic DNA modifications on cytosine”
